Shown are actives, neighbours in structure and some others; about 3.6% of the full set was active somewhere.
NRP1-CendR mod = NRP-1/CendR interaction modulation. hit rate 0.85% among 360,000. AID 602438. FAM-RPARPAR peptide binding to NRP-1, fluorescence polarization. inhibition, % at 25 µM;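 active = inhibition or corrected inhibition above about 18%, plus a signal ratio from 0.5 to 1.5, limit read from the data, passing the limit was not always enough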
FAS-TE inh = FAS thioesterase (human) inhibition; recombinant FAS-TE, OMFH fluorogenic substrate, fluorescence endpoint; inhibition, % at 15 µM; AID 602261; P49327; hit rate 0.67% among 360,000;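 active = compounds whose normalised, plate-corrected inhibition of enzyme fluorescence in the single-dose primary screen is 50% or more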;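 also: 0% = DMSO with enzyme and 100% = substrate without enzyme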
CRFR2-BP antag = blocks CRF-induced signaling of the CRF-BP/CRF-R2 complex. HEK293 CRF-R2/CRF-BP, CRF-induced calcium fluorescence. hit rate 0.59% among 350,000. inhibition, % at 11.8 µM. AID 588475;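 active = inhibition of the ligand-induced calcium signal above about 50% at the single tested concentration, limit read from the data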
NadD inh = inhibitors of Staphylococcus aureus NadD; hit rate 0.78% among 360,000; inhibition, % at 20 µM; purified NadD enzyme, colorimetric absorbance read-out; in the data active = inhibition above about 26%
Myeloid diff MLP = promotes myeloid progenitor differentiation. calls only at 10 µM. ER-HoxA9 myeloid progenitors, lysozyme-GFP differentiation, flow cytometry. AID 624256. hit rate 1% among 360,000;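 active = normalized GFP-positive differentiation at or above the plate's own cutoff, the solvent-only control mean plus 3 SD; inconclusive = no clear call, values can overlap the other calls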;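 also: cells exposed to compound for four days before flow analysis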
Numbers without * were called inactive.

`COC(=O)C1=C(C)N(C)C(C)=C(C(=O)OC)C1c1ccc(F)c(Br)c1` gave NRP1-CendR mod 12.8, FAS-TE inh 15.7, CRFR2-BP antag 54.8*, NadD inh -9.5 and Myeloid diff MLP inactive.
Screening Cc1cc(Br)cc(Br)c1OCC(=O)NNC(=O)CCC(=O)NCc1ccccc1 returned NRP1-CendR mod -5.3, FAS-TE inh -7.9, CRFR2-BP antag 2.5, NadD inh -0.2 and Myeloid diff MLP inactive.
`O=C1CC(/C=C/c2ccco2)=Nc2ccccc2N1` gave NRP1-CendR mod 0.0, FAS-TE inh -12.4, CRFR2-BP antag -0.9, NadD inh 28.3 and Myeloid diff MLP active.
For COC(=O)C(F)(F)Sc1c(C)[nH]c2ccccc12 the results were NRP1-CendR mod -13.8, FAS-TE inh -1.2, CRFR2-BP antag 51.8*, NadD inh 4.5 and Myeloid diff MLP inactive.
`COc1cccc(OCc2cc(C(=O)N(C)C3CCOCC3)no2)c1` gave NRP1-CendR mod 22.2, FAS-TE inh -2.6, CRFR2-BP antag 16.9, NadD inh 1.6 and Myeloid diff MLP active.
O=C(CCC(=O)c1ccc(Br)cc1)Nc1cccnc1 was read as NRP1-CendR mod 6.1, FAS-TE inh -1.5, CRFR2-BP antag 14.7, NadD inh 0.3 and Myeloid diff MLP inactive.
`COC(=O)c1ccc2c(c1)N(C)S(=O)(=O)c1cnc(SCC(=O)C(C)(C)C)nc1-2` gave NRP1-CendR mod 3.6, FAS-TE inh -1.3, CRFR2-BP antag -7.8, NadD inh -2.2 and Myeloid diff MLP inactive.
Screening COc1ccc(F)cc1CSc1nnnn1-c1ccc(O)cc1 returned NRP1-CendR mod 23.0*, FAS-TE inh -5.1, CRFR2-BP antag 16.7, NadD inh -6.5 and Myeloid diff MLP inactive.
Screening c1ccn2c(SCc3ccc4c(c3)OCO4)nnc2c1 returned NRP1-CendR mod 24.4*, FAS-TE inh -7.1, CRFR2-BP antag -5.3, NadD inh -0.7 and Myeloid diff MLP inactive.
`O=C(Nc1ccc(N2CCCCCC2)cc1)c1ccccc1Cl` gave NRP1-CendR mod -11.5, FAS-TE inh 11.2, CRFR2-BP antag 80.9*, NadD inh 11.0 and Myeloid diff MLP inactive.
For NC(=O)c1sc2nc(-c3ccccc3)c3c(c2c1N)CCCC3 the results were NRP1-CendR mod -19.8, FAS-TE inh 10.8, CRFR2-BP antag 7.8, NadD inh 16.8 and Myeloid diff MLP active.
For COCCNC(=S)N1CCc2cc(OC)c(OC)cc2C1COc1cc(C)cc(C)c1 (stereo not drawn) the results were NRP1-CendR mod 2.9, FAS-TE inh 25.8, CRFR2-BP antag 86.4*, NadD inh -10.5 and Myeloid diff MLP inactive.
Screening CSc1nc2ccc(S(=O)(=O)N3CCOCC3)cc2s1 returned NRP1-CendR mod 5.5, FAS-TE inh -1.4, CRFR2-BP antag 18.1, NadD inh -1.8 and Myeloid diff MLP inactive.
CC(C)NC(=O)Nc1ccc2c(c1)C(=O)N([C@H](C)CO)C[C@H](C)[C@@H](CN(C)S(=O)(=O)c1ccccc1)O2 was read as NRP1-CendR mod 2.3, FAS-TE inh -3.2, CRFR2-BP antag -6.5, NadD inh -5.8 and Myeloid diff MLP inactive.
Screening CC(=O)N=c1c(C#N)cc2c(=O)n3ccccc3nc2n1CCCOC(C)C returned NRP1-CendR mod -11.8, FAS-TE inh 13.3, CRFR2-BP antag 7.5, NadD inh 3.2 and Myeloid diff MLP inactive.
For COc1cc(OC)c2ccc(=O)oc2c1C(CCN1CCOCC1)c1ccc2c(c1)OCO2 (stereo not drawn) the results were NRP1-CendR mod -2.1, FAS-TE inh 12.4, CRFR2-BP antag 76.1*, NadD inh -3.6 and Myeloid diff MLP inactive.
`O=C(c1ccc([N+](=O)[O-])o1)N1CCN(c2nc3c(F)cc(F)cc3s2)CC1` gave NRP1-CendR mod -1.0, FAS-TE inh 28.4, CRFR2-BP antag 13.0, NadD inh -4.1 and Myeloid diff MLP inactive.
`CCOC(=O)c1ccc(S(=O)(=O)N2CCN(c3ccccn3)CC2)cc1` gave NRP1-CendR mod 7.9, FAS-TE inh 3.8, CRFR2-BP antag -9.2, NadD inh 6.8 and Myeloid diff MLP inactive.
COC(=O)Cn1c(=NC(=O)c2nc3ccccc3s2)sc2cc(S(N)(=O)=O)ccc21 was read as NRP1-CendR mod -6.5, FAS-TE inh -7.4, CRFR2-BP antag -24.9, NadD inh 13.6 and Myeloid diff MLP inactive.
